# In ChEMBL document CHEMBL3433997, “St. Jude Leishmania screening dataset” (2016):
# Molecular target: Solute carrier family 2, facilitated glucose transporter member 1 (Homo sapiens) (UniProt P11166)
# Test: ST_JUDE_LEISH: Cytotoxicity at 2uM final concentration against transgenic Leishmania Mexicana promastigotes LmGLUT1 that are glucose transport deficient and complemented with the human glucose transporter GLUT1. Activity is measured by DNA content using SYBR green in vitro
# Format: functional
# Solute carrier family 2, facilitated glucose transporter member 1 (Homo sapiens), sequence (P11166 whole entry): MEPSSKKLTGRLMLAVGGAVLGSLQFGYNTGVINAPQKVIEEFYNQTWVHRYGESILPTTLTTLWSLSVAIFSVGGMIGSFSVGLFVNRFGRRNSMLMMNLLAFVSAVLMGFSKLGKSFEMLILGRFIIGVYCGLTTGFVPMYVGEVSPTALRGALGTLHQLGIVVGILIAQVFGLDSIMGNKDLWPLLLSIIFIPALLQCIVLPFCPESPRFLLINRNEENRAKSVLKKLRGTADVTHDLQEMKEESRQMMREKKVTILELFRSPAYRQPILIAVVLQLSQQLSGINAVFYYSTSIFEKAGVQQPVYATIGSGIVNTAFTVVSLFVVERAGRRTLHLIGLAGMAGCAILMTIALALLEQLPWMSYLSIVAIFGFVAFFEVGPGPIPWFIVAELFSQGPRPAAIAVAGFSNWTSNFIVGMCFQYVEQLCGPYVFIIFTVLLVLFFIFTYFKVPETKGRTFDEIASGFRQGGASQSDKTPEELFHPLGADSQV
row,SMILES,inhibition
1,OC(c1ccccc1)C1CN(Cc2ccccc2)CCC1(O)c1ccccc1 (stereo unspecified),8.06%
2,CC(Cc1ccc(Cl)cc1)Nc1nc(NC2CCCC2)nc(N2CCC(C#N)(c3ccccc3)CC2)n1 (stereo unspecified),8.45%
3,O=C(C=Cc1cccs1)N(CCCn1ccnc1)c1nc2ccc(F)cc2s1,4.66%
4,CCCNCc1ccc(-c2ccc(CN(CCOC)C(=O)CCC(=O)c3ccc(OC)c(F)c3)cc2)nc1,0.12%
5,CCc1cc2c(N)nc(N)nc2nc1-c1ccccc1,4.22%
6,CN(c1ccc2c(c1)nc(NCc1ccc(F)cc1)n2C)c1ccnc(Nc2ccc(CS(C)(=O)=O)cc2)n1,-0.61%
7,CCn1c(-c2nonc2N)nc2c(C#CC(C)(C)O)ncc(OCCNCCc3ccc(OC)cc3)c21,5.15%
8,CCCc1cc(N2CCC(c3ccccc3)(N3CCCCC3)CC2)nc(Nc2ccc(OC)cc2)n1,15.7%
9,O=C(Nc1cccc(-c2ccc(-c3nc4cc(C(F)(F)F)ccc4[nH]3)cc2)c1)Nc1ccc(F)c(F)c1F,-0.86%
10,CN1CCN(c2ccnc3ccc(NC(=O)Nc4ccc(Br)cc4)cc23)CC1,-0.59%
11,COc1cccc(OC2CCN(C(=O)c3cc(C(C)(C)C)nn3Cc3ccccc3)CC2)c1,1.4%
12,Brc1ccc(Nc2nc(NCC3CCCO3)c3ccccc3n2)cc1 (stereo unspecified),24.2%
13,COc1cccc2c(NN=Cc3ccc(Cl)cc3)ccnc12,2.42%
14,O=C(Nc1cccc(C(F)(F)F)c1)c1cc([N+](=O)[O-])cc2cn[nH]c12,6.35%
15,O=C(c1ccc(Cl)c(Cl)c1)N1CCc2c([nH]c3ccccc23)C1CN1CCCC1 (stereo unspecified),4.26%
16,Cc1cc(-c2nc3cncc(-c4cccc(CN5CCCC5Cc5cccnc5)c4)c3n2C)nn1C (stereo unspecified),-1.04%
